In the library only some 0.54% were active in any assay of this set; here they are far more common.
Mtb RmlCD inh = blocks M. tuberculosis RmlC and RmlD coupled enzymes; P9WH09+P9WH11; RmlC+RmlD coupled enzyme assay, percent inhibition; primary screen in compound mixtures; inhibition, % at 3.6 µM; actives 0.03% (n = 160,000); AID 1533; in the data active means inhibition mostly above about 34%, no sharp cut-off
VHR inh abs = blocks human VHR1 dual specificity phosphatase | inhibition, % at 13.3 µM | AID 1654 | actives 0.52% (n = 290,000) | recombinant VHR phosphatase, pNPP absorbance; in the data active means inhibition above about 50%
Target sequence (P51452 whole entry, looked up): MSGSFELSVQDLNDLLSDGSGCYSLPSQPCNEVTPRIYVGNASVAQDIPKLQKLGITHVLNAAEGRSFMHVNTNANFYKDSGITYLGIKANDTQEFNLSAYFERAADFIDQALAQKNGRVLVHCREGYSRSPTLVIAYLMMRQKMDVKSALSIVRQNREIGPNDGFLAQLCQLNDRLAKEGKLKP
Starred values were filed as active, the others as inactive.

Results for COc1ccc(-c2cc(C(=O)Nc3ccc(F)cc3F)no2)cc1 ?
VHR inh abs: 55*

What do the screens show for `CCN(CC)c1ccc(C(=O)OCC(=O)NCC2CCCO2)cc1` (stereo not drawn)?
Mtb RmlCD inh: 11; VHR inh abs: 27

Results for Cc1ccnc(NC(=O)c2ccc(COc3c(F)c(F)cc(F)c3F)o2)c1 ?
VHR inh abs: 58*

What do the screens show for `Cc1ccc(N2C(=O)C3C4C=CC(CC4)C3C2=O)c([N+](=O)[O-])c1` (stereo not drawn)?
VHR inh abs: 55*

Results for COCc1ccc(C(=O)N2CCC(CCC(=O)Nc3cccc(C)c3)CC2)s1 ?
VHR inh abs: 5

How did CCCCNCCOCCOc1ccc(Cl)cc1Br do in these assays?
Mtb RmlCD inh: -2; VHR inh abs: -13

What do the screens show for `CC/C(=N\NC(=O)C1CCCC1)c1ccc(Br)cc1`?
VHR inh abs: 50*

Results for Cc1nccn1CCCNC(=O)C1CCC(=O)N(Cc2ccccc2F)C1 (stereo not drawn) ?
VHR inh abs: 6

What do the screens show for `CCC(c1nnc(SCC(=O)Nc2ccc(C(=O)Nc3ccccc3OC)cc2)o1)N(C)C` (stereo not drawn)?
VHR inh abs: 24

How did Cc1ccc2c(c1)c1ncnc(N3CCC4(CC3)OCCO4)c1n2C do in these assays?
Mtb RmlCD inh: 10; VHR inh abs: 10

Results for CCOc1ccc(N(CC(=O)NCc2ccccc2)C(=O)Cn2nnc(-c3ccc(C)o3)n2)cc1 ?
VHR inh abs: 17

Results for Cc1cccc(OCCC(=O)Nc2ccc(S(=O)(=O)N3CCCC3)cc2)c1 ?
VHR inh abs: 18

What do the screens show for `COc1cccc(NC(=O)NNS(=O)(=O)c2ccc(OC)cc2OC)c1`?
VHR inh abs: 50*

How did CC(=O)Nc1sc(/C(C#N)=C/c2ccc(Cl)c(Cl)c2)nc1-c1ccc(C)cc1 do in these assays?
Mtb RmlCD inh: 75*; VHR inh abs: -4

What do the screens show for `O=C(Oc1cc2oc(=O)c3c(c2cc1Cl)CCCC3)c1cccs1`?
VHR inh abs: -2

What do the screens show for `O=[N+]([O-])c1ccc(C(O)CN2CCN(c3ccccc3)CC2)cc1` (stereo not drawn)?
VHR inh abs: 20

Results for CC1CCCCN1S(=O)(=O)c1ccc(C(=O)Nc2ccccc2-c2nc3ccccc3[nH]2)cc1 (stereo not drawn) ?
VHR inh abs: 23

Results for CC1CCN(CC(O)CN2c3ccccc3Sc3ccccc32)CC1 (stereo not drawn) ?
VHR inh abs: 58*

How did CCN(CC)C(=S)Nc1cc(C(=O)OC)ccc1C(=O)OC do in these assays?
Mtb RmlCD inh: -7; VHR inh abs: 43

How did N#Cc1ccccc1NC(=O)COC(=O)c1ccc(F)cc1F do in these assays?
VHR inh abs: 53*

Results for COC(=O)CCCC(=O)N1CCC(n2nccc2NC(=O)CCOc2ccccc2)CC1 ?
VHR inh abs: 89

What do the screens show for `CCOc1ccc(CN2CCN(Cc3[nH]c4ccccc4c3C)CC2CCO)cc1` (stereo not drawn)?
Mtb RmlCD inh: 11; VHR inh abs: 35

Results for COc1ccc(C)cc1N(C(=O)c1ccco1)C(C(=O)NC1CCCC1)c1cc(OC)c(OC)c(OC)c1 (stereo not drawn) ?
VHR inh abs: 46

How did Cn1cnc(S(=O)(=O)N2CCN(c3cccc(Cl)c3)CC2)c1 do in these assays?
VHR inh abs: -17

What do the screens show for `CCN1CCN(C(=S)c2ccc(Cl)cc2)CC1`?
VHR inh abs: 50*

Results for Cc1ccc(-c2ccc(=O)n(Cc3cc(C)ccc3C)n2)cc1 ?
VHR inh abs: -24

What do the screens show for `COc1ccc(Cn2ccnc2SCC(=O)Nc2ccccc2OC)cc1`?
VHR inh abs: 11

Results for CCOC(=O)C1CCN(C(=O)c2cc(C(C)(C)C)nn2Cc2ccccc2)CC1 ?
Mtb RmlCD inh: 5; VHR inh abs: 17

Results for COc1ccc(O)c(CN2CCCC(N3CCN(c4ccc(F)cc4)CC3)C2)c1 (stereo not drawn) ?
VHR inh abs: 44

How did N#Cc1c(NCCN)nc(NCc2ccccc2)c2c1CCN(Cc1ccccc1)C2 do in these assays?
VHR inh abs: 14

Results for COC(=O)CSc1nc2ccccc2n1CC(=O)N(C(C)C)C(C)C ?
VHR inh abs: 52*

How did CCOC(=O)c1ccc(OCC2NCCc3cc(OC)c(OC)cc32)cc1 (stereo not drawn) do in these assays?
VHR inh abs: 18

Results for O=C(COc1ccc(Br)cc1)NCCO ?
Mtb RmlCD inh: 95; VHR inh abs: 1

What do the screens show for `CS(=O)(=O)N(CC(=O)Nc1ccccc1C(=O)N1CCCC1)c1ccccc1Br`?
VHR inh abs: 10

How did COc1ccc(CCN(C)Cc2cccc3ccccc23)cc1OC do in these assays?
VHR inh abs: 6

From PubChem
